# Results: publication PMC7862700, “An all-to-all approach to the identification of sequence-specific readers for epigenetic DNA modifications on cytosine”
# Experiments:
# Experiment in all cases: DAPPL (digital affinity profiling via proximity ligation, sequencing); 10 mM Tris-HCl pH 7.5, 50 mM NaCl, 1 mM DTT, 4% glycerol, room temperature, 30 min; GST-TFs on glutathione beads, 16-mer random dsDNA library, 0.1% formaldehyde crosslink after washing; high values mean tight binding
# FLI1 = target: T1, FLI1 (Homo sapiens, UniProt Q01543 1-452); conditions: protein: recombinant; tags: N-terminal GST; dsDNA, one strand shown
# T1 sequence: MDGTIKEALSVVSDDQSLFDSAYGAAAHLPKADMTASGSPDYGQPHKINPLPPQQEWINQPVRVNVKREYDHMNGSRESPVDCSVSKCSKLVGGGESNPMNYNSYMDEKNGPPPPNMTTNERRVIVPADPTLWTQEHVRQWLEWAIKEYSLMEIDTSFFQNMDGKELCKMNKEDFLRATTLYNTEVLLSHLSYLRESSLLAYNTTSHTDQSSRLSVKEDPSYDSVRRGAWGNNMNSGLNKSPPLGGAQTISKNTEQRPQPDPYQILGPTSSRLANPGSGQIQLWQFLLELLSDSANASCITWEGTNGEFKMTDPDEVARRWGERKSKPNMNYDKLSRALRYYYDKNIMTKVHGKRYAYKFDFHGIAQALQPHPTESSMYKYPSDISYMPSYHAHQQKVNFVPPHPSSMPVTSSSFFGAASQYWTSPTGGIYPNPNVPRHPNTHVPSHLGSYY
# Procedure, shortened: (§1)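 GST fusions of human transcription factors were expressed in yeast and captured with glutathione beads. Once given DNA barcodes and pooled alongside a tag-only sample, they were incubated for 30 min at room temperature with 200 nmole of a random double-stranded 16-mer DNA library in Tris/NaCl/DTT/glycerol buffer, then washed, crosslinked (0.1% formaldehyde), proximity-ligated, PCR-amplified and sequenced on an Illumina NextSeq500. The binding signal of each hexamer is its read frequency for a factor divided by its frequency for the tag-only sample.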
# ELK1 = target: T2, ELK1 (Homo sapiens, UniProt P19419 1-428); conditions: protein: recombinant; tags: N-terminal GST; dsDNA, one strand shown
# T2 sequence: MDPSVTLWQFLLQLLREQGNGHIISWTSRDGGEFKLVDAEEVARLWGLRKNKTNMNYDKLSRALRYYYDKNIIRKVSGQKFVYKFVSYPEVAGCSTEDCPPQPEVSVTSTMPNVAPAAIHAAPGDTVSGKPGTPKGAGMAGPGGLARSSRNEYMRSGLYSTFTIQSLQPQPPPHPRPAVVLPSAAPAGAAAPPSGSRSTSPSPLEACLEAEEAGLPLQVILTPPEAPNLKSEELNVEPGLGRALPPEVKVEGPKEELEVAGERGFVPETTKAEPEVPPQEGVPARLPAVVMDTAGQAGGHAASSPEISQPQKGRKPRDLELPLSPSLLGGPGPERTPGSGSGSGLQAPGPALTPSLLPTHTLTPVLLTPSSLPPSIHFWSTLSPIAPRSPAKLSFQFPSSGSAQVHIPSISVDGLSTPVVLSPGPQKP
# Procedure, shortened: as §1
# GABPA = target: T3, GABPA (Homo sapiens, UniProt Q06546 1-454); conditions: protein: recombinant; tags: N-terminal GST; dsDNA, one strand shown
# T3 sequence: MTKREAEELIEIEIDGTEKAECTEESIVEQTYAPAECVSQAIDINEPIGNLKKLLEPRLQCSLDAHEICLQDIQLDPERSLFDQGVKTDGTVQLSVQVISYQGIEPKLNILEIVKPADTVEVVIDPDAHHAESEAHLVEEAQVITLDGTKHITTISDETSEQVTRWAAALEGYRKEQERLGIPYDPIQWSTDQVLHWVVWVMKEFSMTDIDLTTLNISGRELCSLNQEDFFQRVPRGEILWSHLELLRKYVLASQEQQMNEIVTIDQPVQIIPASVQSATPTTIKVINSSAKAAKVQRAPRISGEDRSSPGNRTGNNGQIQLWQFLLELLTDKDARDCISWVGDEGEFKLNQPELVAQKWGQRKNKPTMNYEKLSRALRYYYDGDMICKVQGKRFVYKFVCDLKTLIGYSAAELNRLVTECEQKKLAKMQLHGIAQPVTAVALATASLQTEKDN
# Procedure, shortened: as §1
# ERG = target: T4, ERG (Homo sapiens, UniProt P11308 1-479); conditions: protein: recombinant; tags: N-terminal GST; dsDNA, one strand shown
# T4 sequence: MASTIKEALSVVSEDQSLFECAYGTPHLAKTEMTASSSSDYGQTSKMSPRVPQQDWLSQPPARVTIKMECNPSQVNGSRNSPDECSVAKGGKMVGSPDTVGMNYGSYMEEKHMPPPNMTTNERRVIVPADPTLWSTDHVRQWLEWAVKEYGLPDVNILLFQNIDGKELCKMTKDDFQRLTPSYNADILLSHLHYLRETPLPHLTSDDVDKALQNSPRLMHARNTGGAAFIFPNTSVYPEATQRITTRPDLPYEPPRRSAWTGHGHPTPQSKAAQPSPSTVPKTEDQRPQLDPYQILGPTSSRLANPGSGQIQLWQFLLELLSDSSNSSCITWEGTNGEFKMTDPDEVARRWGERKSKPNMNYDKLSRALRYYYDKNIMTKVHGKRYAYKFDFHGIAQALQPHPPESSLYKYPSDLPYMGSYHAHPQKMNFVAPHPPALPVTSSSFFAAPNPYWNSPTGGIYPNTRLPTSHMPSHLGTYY
# Procedure, shortened: as §1
# ELF1 = ELF1 (Homo sapiens, UniProt P32519 1-619); conditions: protein: recombinant; tags: N-terminal GST; dsDNA, one strand shown
# Chain of ELF1 (P32519 whole entry): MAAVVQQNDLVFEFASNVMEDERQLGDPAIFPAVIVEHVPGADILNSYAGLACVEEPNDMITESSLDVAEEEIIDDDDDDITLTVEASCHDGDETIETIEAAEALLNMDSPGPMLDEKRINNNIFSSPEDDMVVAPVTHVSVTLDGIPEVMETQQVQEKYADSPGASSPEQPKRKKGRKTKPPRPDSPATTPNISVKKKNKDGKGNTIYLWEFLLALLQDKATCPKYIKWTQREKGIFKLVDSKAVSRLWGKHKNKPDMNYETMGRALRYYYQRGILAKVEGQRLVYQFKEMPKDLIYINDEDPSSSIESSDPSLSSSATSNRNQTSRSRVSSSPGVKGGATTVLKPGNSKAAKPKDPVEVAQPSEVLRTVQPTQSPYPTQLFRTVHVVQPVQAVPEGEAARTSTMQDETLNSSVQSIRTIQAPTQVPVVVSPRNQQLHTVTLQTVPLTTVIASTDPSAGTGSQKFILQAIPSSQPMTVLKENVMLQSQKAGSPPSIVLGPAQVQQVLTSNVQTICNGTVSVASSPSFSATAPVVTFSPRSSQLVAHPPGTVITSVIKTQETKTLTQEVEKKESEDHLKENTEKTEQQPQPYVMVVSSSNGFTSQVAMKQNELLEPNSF
# Procedure, shortened: as §1
# EHF = target: T5, EHF (Homo sapiens, UniProt Q9NZC4 1-300); conditions: protein: recombinant; tags: N-terminal GST; dsDNA, one strand shown
# T5 sequence: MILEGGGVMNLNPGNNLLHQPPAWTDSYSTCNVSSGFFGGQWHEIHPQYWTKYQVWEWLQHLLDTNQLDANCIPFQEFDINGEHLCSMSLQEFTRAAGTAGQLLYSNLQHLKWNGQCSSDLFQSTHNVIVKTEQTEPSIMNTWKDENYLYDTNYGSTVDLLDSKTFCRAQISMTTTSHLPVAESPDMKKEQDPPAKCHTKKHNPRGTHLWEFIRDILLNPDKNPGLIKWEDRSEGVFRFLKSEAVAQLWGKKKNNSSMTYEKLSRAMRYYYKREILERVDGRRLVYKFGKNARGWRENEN
# Procedure, shortened: as §1
# SPI1 = SPI1 (Homo sapiens, UniProt P17947 1-270); conditions: protein: recombinant; tags: N-terminal GST; dsDNA, one strand shown
# Procedure, shortened: as §1
# SPIB = SPIB (Homo sapiens, UniProt Q01892 1-262); conditions: protein: recombinant; tags: N-terminal GST; dsDNA, one strand shown
# Chain of SPIB (Q01892 whole entry): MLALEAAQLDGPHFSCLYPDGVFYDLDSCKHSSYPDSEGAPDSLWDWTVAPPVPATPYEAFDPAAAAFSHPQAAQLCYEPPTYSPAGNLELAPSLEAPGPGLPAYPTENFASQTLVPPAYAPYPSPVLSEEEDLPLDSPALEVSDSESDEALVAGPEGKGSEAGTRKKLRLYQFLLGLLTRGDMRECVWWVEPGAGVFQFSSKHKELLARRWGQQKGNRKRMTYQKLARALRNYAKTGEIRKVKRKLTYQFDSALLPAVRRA
# Procedure, shortened: as §1
# ELK3 = target: T6, ELK3 (Homo sapiens, UniProt P41970 1-407); conditions: protein: recombinant; tags: N-terminal GST; dsDNA, one strand shown
# T6 sequence: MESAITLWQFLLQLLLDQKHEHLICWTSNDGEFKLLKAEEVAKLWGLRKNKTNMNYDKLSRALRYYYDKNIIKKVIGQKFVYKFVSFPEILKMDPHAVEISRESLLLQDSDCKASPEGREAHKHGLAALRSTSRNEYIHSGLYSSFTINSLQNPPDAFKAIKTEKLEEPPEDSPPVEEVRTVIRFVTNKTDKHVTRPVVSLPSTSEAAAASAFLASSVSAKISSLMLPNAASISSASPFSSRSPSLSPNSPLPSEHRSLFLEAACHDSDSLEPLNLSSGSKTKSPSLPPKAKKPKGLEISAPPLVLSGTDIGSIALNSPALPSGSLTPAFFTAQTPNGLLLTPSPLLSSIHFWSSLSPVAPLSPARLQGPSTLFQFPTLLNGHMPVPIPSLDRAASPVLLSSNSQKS
# Procedure, shortened: as §1
# ETV5 = ETV5 (Homo sapiens, UniProt P41161 1-510); conditions: protein: recombinant; tags: N-terminal GST; dsDNA, one strand shown
# Chain of ETV5 (P41161 whole entry): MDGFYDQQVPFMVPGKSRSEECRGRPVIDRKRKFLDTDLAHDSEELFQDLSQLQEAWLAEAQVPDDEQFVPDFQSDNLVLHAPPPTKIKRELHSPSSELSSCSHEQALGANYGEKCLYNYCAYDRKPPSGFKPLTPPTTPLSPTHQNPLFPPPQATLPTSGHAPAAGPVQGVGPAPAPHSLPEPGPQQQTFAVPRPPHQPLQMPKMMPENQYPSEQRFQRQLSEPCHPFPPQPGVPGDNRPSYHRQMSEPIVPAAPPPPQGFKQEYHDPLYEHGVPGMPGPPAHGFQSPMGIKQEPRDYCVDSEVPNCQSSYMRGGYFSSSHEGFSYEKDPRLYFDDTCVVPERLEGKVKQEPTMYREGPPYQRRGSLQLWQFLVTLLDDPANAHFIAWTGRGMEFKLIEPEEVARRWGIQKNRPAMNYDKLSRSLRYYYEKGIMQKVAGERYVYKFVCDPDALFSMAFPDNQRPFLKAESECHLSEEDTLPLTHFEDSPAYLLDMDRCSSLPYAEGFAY
# Procedure, shortened: as §1
# HSF1 = HSF1 (Homo sapiens, UniProt Q00613 1-529); conditions: protein: recombinant; tags: N-terminal GST; chain copies: 3; dsDNA, one strand shown
# Chain of HSF1 (Q00613 whole entry): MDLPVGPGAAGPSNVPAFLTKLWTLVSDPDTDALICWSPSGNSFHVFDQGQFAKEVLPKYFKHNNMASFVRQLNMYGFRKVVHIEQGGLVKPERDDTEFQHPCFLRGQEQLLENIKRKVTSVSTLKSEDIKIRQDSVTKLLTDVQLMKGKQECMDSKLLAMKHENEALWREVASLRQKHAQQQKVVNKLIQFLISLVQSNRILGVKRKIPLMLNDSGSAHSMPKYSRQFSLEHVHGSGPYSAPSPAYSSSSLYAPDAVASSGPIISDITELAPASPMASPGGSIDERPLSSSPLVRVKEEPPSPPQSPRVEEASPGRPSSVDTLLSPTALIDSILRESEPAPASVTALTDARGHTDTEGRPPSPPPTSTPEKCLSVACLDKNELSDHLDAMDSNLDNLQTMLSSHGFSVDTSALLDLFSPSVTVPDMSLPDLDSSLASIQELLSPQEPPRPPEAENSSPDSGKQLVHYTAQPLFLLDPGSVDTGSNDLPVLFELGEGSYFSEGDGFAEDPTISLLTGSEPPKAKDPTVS
# Procedure, shortened: as §1
# SPIC = target: T7, SPIC (Homo sapiens, UniProt Q8N5J4 1-248); conditions: protein: recombinant; tags: N-terminal GST; dsDNA, one strand shown
# T7 sequence: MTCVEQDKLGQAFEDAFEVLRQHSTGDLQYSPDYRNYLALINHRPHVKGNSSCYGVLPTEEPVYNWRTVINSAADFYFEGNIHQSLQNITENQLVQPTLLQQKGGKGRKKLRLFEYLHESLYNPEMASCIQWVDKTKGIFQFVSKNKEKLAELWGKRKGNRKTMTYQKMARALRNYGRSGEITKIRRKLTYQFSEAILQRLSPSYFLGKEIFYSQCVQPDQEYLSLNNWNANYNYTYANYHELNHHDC
# Procedure, shortened: as §1
# ELF4 = ELF4 (Homo sapiens, UniProt Q99607 1-663); conditions: protein: recombinant; tags: N-terminal GST; dsDNA, one strand shown
# Chain of ELF4 (Q99607 whole entry): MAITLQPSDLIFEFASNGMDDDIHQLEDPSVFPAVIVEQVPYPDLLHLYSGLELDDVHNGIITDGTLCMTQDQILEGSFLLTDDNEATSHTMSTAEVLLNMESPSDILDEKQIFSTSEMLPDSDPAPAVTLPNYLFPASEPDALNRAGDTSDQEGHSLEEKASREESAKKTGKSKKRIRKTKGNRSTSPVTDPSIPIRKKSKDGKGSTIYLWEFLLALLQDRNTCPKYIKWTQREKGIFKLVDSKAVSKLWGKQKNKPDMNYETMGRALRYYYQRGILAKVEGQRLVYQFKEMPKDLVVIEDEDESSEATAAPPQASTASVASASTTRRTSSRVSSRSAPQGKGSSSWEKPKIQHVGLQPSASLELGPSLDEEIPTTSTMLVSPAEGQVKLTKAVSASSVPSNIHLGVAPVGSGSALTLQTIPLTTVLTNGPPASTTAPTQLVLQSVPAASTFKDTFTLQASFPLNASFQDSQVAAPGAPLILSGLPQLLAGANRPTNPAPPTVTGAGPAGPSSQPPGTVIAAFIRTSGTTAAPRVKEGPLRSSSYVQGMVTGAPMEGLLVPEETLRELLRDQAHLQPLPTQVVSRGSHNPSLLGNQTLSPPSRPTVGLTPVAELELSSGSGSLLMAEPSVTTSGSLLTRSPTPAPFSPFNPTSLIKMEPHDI
# Procedure, shortened: as §1
# ELK4 = target: T8, ELK4 (Homo sapiens, UniProt P28324-2 1-405); conditions: protein: recombinant; tags: N-terminal GST; dsDNA, one strand shown
# T8 sequence: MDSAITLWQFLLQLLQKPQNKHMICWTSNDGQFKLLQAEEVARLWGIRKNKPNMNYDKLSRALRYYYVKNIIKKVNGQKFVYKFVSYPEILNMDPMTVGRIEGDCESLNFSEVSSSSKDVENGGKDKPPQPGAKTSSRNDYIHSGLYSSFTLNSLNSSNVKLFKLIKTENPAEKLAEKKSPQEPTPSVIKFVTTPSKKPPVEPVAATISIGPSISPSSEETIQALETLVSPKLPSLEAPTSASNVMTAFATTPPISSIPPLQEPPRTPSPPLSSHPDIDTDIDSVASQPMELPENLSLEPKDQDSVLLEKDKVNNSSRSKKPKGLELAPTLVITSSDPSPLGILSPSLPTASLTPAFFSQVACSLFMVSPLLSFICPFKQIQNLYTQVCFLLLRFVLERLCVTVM
# Procedure, shortened: as §1
# ETV2 = target: T9, ETV2 (Homo sapiens, UniProt O00321 1-342); conditions: protein: recombinant; tags: N-terminal GST; dsDNA, one strand shown
# T9 sequence: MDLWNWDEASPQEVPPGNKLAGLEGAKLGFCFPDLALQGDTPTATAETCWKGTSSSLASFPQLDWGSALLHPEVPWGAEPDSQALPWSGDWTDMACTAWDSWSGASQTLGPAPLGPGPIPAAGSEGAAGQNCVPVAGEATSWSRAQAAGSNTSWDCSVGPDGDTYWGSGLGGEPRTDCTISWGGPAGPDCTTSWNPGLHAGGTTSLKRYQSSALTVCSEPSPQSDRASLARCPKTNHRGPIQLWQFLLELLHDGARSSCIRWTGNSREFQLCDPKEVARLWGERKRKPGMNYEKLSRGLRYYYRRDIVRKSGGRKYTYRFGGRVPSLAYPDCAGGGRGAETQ
# Procedure, shortened: as §1
# ELF3 = target: T10, ELF3 (Homo sapiens, UniProt P78545 1-371); conditions: protein: recombinant; tags: N-terminal GST; dsDNA, one strand shown
# T10 sequence: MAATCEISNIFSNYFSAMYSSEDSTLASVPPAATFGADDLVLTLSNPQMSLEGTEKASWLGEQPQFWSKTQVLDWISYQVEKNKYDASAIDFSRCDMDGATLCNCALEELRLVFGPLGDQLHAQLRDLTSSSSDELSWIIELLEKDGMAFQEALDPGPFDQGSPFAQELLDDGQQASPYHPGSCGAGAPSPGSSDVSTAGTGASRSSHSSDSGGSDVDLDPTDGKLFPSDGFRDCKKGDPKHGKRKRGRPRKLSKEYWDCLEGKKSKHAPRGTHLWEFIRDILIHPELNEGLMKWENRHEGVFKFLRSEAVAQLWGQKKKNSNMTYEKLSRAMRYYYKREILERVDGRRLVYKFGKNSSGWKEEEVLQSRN
# Procedure, shortened: as §1
# CRX = CRX (Homo sapiens, UniProt O43186 1-299); conditions: protein: recombinant; tags: N-terminal GST; dsDNA, one strand shown
# Chain of CRX (O43186 whole entry): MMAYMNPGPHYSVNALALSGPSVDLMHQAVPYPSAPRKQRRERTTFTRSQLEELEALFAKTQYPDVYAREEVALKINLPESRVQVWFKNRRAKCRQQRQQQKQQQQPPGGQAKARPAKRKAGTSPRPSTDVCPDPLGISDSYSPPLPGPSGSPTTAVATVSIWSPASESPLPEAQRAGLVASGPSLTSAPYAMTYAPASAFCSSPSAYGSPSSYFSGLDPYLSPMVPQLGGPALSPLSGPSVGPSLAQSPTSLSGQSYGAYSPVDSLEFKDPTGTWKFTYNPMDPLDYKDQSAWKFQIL
# Procedure, shortened: as §1
# ETV1 = ETV1 (Homo sapiens, UniProt P50549 1-477); conditions: protein: recombinant; tags: N-terminal GST; dsDNA, one strand shown
# Chain of ETV1 (P50549 whole entry): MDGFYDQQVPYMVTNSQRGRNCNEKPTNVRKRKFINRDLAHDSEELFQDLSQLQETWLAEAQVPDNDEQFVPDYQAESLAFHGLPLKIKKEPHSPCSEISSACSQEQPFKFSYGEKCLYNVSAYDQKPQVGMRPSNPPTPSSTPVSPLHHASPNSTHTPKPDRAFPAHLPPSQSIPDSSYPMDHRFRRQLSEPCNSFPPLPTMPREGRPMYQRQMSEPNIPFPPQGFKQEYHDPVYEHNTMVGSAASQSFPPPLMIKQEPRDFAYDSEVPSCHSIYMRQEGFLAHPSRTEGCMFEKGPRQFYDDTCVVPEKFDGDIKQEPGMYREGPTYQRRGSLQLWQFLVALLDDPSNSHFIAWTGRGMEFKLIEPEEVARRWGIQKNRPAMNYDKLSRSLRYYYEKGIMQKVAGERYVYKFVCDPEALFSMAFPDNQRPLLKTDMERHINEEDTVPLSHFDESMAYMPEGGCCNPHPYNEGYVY
# Procedure, shortened: as §1
sequence,measurement,setting,value
TAATGT,binding signal,FLI1,"1.15 fold enrichment (6-mer frequency, TF over GST control)"
same,binding signal,ELK1,"1.02 fold enrichment (6-mer frequency, TF over GST control)"
same,binding signal,GABPA,"1.08 fold enrichment (6-mer frequency, TF over GST control)"
same,binding signal,ERG,"1.09 fold enrichment (6-mer frequency, TF over GST control)"
same,binding signal,ELF1,"1.11 fold enrichment (6-mer frequency, TF over GST control)"
same,binding signal,EHF,"1.07 fold enrichment (6-mer frequency, TF over GST control)"
same,binding signal,SPI1,"1.06 fold enrichment (6-mer frequency, TF over GST control)"
same,binding signal,SPIB,"1.05 fold enrichment (6-mer frequency, TF over GST control)"
same,binding signal,ELK3,"1.09 fold enrichment (6-mer frequency, TF over GST control)"
same,binding signal,ETV5,"1.14 fold enrichment (6-mer frequency, TF over GST control)"
same,binding signal,HSF1,"1.19 fold enrichment (6-mer frequency, TF over GST control)"
same,binding signal,SPIC,"1.21 fold enrichment (6-mer frequency, TF over GST control)"
same,binding signal,ELF4,"1.11 fold enrichment (6-mer frequency, TF over GST control)"
same,binding signal,ELK4,"1.19 fold enrichment (6-mer frequency, TF over GST control)"
same,binding signal,ETV2,"1.08 fold enrichment (6-mer frequency, TF over GST control)"
same,binding signal,ELF3,"1.04 fold enrichment (6-mer frequency, TF over GST control)"
same,binding signal,CRX,"1.5 fold enrichment (6-mer frequency, TF over GST control)"
same,binding signal,ETV1,"1.16 fold enrichment (6-mer frequency, TF over GST control)"
